Data published in PubChem BioAssay (NCATS).
Activity calls are given as the source filed them. No rule for the calls is given here.

test system: HIV-1 nucleocapsid protein NCp7 (binding to TG oligonucleotide); assay: HIV Nucleocapsid (AID 346); settings: HIV-1 NC / fluorescein-TGTGTGTG probe, fluorescence polarization;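 also: potency is for inhibitors that block NC binding and lower polarization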
Outline: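 Reagents dispensed (10 nM TG4xF, 100 nM HIV-1 NC), plates spun, compounds pin-transferred, then incubated 1 hr at room temperature before FP imaging. Buffer: Hepes pH 7.5, 250mM NaCl, 1uM ZnCl2, 100 uM TCEP, 5 mM 2-mercaptoethanol.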
Potency is read from the fitted curve at half-maximal effect.

Compound | Potency
COc1ccc(NC(=O)N2CC[C@@]3(CCCN(C(=O)c4ccc(OC)cc4)C3)C2)cc1 | > 20 µM (inactive)
COc1ccc(-n2c(=O)c(CCc3ccccc3)nc3cncnc32)cc1 | > 20 µM (inactive)
CN(Cc1ccco1)c1nc(-c2cccnc2)nc2ccccc12 | > 20 µM (inactive)
N#Cc1ccc(CN2CCC3(CC2)CCN(C(=O)c2ccco2)CC3)cc1 | > 20 µM (inactive)
COc1ccccc1CN1CC[C@@]2(CCCN(C(=O)c3c(C)noc3C)C2)C1 | > 20 µM (inactive)
COc1cccc(Nc2ncc3nc(CCc4ccccc4)c(=O)n(C4CC4)c3n2)c1 | > 4 µM (inactive)
COc1cccc(Cn2c(=O)c(C)nc3cnc(Oc4ccccc4)nc32)c1 | > 20 µM (inactive)
O=c1c(-c2ccccc2)nc2cnc(N3CCOCC3)nc2n1C[C@H]1CCCO1 | > 20 µM (inactive)
O=C(c1cnccn1)N1CCC2(CCCN(c3ccncc3)C2)CC1 | > 20 µM (inactive)
CNc1nc(-c2ccc(C(=O)N(C)C)cc2)nc2ccccc12 | > 20 µM (inactive)
Cc1noc(C)c1-c1nc(Nc2ccc(F)cc2)c2ccccc2n1 | > 20 µM (inactive)
COc1cccc(-c2cncnc2NC2CCNCC2)c1 | > 20 µM (inactive)
Cc1noc(C)c1C(=O)N1CCC[C@@]2(CCN(Cc3ccc(C#N)cc3)C2)C1 | > 20 µM (inactive)
CN(C)C(=O)c1ccc(-c2cc(NCc3ccccc3)ncn2)cc1 | > 20 µM (inactive)
O=c1c(-c2ccc(Cl)cc2)nc2cncnc2n1Cc1ccccc1 | > 20 µM (inactive)
CN(Cc1ccco1)c1cc(-c2ccccc2C(F)(F)F)ncn1 | > 20 µM (inactive)
COCCn1c(=O)c(-c2ccc(OC)cc2)nc2cnc(Nc3ccccc3)nc21 | > 20 µM (inactive)
O=C(c1csnn1)N1CCC2(CCCN(c3ncccn3)C2)CC1 | > 20 µM (inactive)
CCNc1ncc2ncc(=O)n(Cc3cccs3)c2n1 | > 20 µM (inactive)
COCCn1c(=O)c(-c2ccc(F)cc2)nc2cnc(Oc3ccc(OC)cc3)nc21 | > 20 µM (inactive)

Compound | Potency
CS(=O)(=O)N1CCC2(CC1)CN(c1ccccc1)C2 | > 20 µM (inactive)
CCNc1ncc2nc(-c3cccs3)c(=O)n(-c3ccc(OC)cc3)c2n1 | 4.09 µM (active)
O=c1c(-c2ccc(F)cc2)nc2cnc(Nc3ccccc3)nc2n1Cc1cccs1 | > 4 µM (inactive)
COc1ncc2nc(C)c(=O)n(Cc3ccc(F)cc3)c2n1 | > 20 µM (inactive)
O=C(c1cccc(F)c1)N1CCC2(CCCN(c3cccc(-c4ccccc4)c3)C2)CC1 | > 20 µM (inactive)
N#Cc1cccc(-c2ccc3ncnc(N4CCNCC4)c3c2)c1 | > 20 µM (inactive)
N#Cc1ccccc1-c1ccc2ncnc(NCc3ccccc3)c2c1 | > 20 µM (inactive)
FC(F)(F)c1ccccc1-c1ccc2ncnc(N3CCOCC3)c2c1 | > 20 µM (inactive)
COC(=O)N1CCC2(CCCN(c3ccc(-c4ccccc4)cc3)C2)CC1 | > 20 µM (inactive)
Cc1cnc(CNc2ncncc2-c2ccc(C(=O)N(C)C)cc2)cn1 | > 20 µM (inactive)
O=c1c(-c2ccc(F)c(F)c2)nc2cncnc2n1Cc1ccccc1 | > 20 µM (inactive)
COc1ccc(-n2c(=O)cnc3cnc(N4CCOCC4)nc32)cc1 | > 20 µM (inactive)
COCC(=O)N1CCC2(CCCN(c3ccccc3)C2)CC1 | > 20 µM (inactive)
COCCn1c(=O)c(C)nc2cnc(N(C)C)nc21 | > 20 µM (inactive)
Cc1noc(C)c1-c1ccc2ncnc(N(C)Cc3ccco3)c2c1 | > 20 µM (inactive)
COCC(=O)N1CCC2(CC1)CN(C(=O)Nc1ccc(OC)cc1)C2 | > 20 µM (inactive)
Cn1cccc1C(=O)N1CCC2(CC1)CN(Cc1cc(C(F)(F)F)cc(C(F)(F)F)c1)C2 | > 20 µM (inactive)
O=c1c(CCc2ccccc2)nc2cnc(N3CCOCC3)nc2n1-c1ccccc1 | > 20 µM (inactive)
O=C(c1ccncc1)N1CCC2(CC1)CN(c1cccc(-c3ccccc3)c1)C2 | > 20 µM (inactive)
